Data: PubChem BioAssay
Activity calls are given as the source filed them. No rule for the calls is given here.

Assay: inhibitors of hydroxyurea-induced Chk1 phosphorylation, primary screen, imaging, HeLa, phospho-Chk1 nuclear intensity (AID 1187); also: test concentration not given here
Conditions: hydroxyurea-induced phospho-Chk1 immunofluorescence imaging, higher = more signal

SMILES	z-score
COC(=O)[C@@]1(Cc2ccc(OC)cc2)[C@H]2c3cc(C(=O)N4CCCC4)n(CCn4cc([N+](=O)[O-])nc4C)c3C[C@H]2CN1C(=O)c1ccccc1	1.22 (inactive)
[N-]=[N+]=NCc1ccccc1[C@@H]1OC(c2ccc(OCCCO)cc2)=N[C@]1(Cc1ccccc1N=[N+]=[N-])C(=O)O	0.585 (inactive)
C=CCOC(=O)[C@H]1[C@@H]2C(=O)O[C@@H](c3ccccc3)[C@@H](c3ccccc3)N2[C@@H](c2ccc(OCCOC(=O)[C@H]3C[C@H]4C(=O)N[C@@H](CC(C)C)C(=O)N4[C@H]3c3ccc(O)cc3)cc2)[C@]12C(=O)Nc1ccccc12	-0.0249 (inactive)
COc1ccc([Si](C)(C)[C@H]2[C@H](CC(=O)N3Cc4ccccc4C[C@H]3CO)O[C@@]3(C(=O)N(c4ccccc4)c4ccccc43)[C@@H]2C)cc1	-0.786 (inactive)
N#Cc1ccc(-c2cccc(=O)o2)cc1	0.674 (inactive)
COCCOC(=O)N1C(=O)[C@@]2(c3ccccc31)[C@H](C(=O)N1CCN(c3ncccn3)CC1)[C@H]1C(=O)O[C@H](c3ccccc3)[C@H](c3ccccc3)N1[C@@H]2c1ccccc1OCCO	-0.484 (inactive)
NC(=O)NCC#Cc1ccc2c(c1)[C@]1(C(=O)N2)[C@H](c2ccc(OCCO)cc2)N2[C@H](c3ccccc3)[C@H](c3ccccc3)OC(=O)[C@H]2[C@@H]1C(=O)O	0.2 (inactive)
COC(=O)[C@@]1(Cc2ccc(OC)cc2)[C@H]2c3cc(C(=O)N(C)C)[nH]c3C[C@H]2CN1C(=O)c1ccccc1	-0.309 (inactive)
